Measurements: ChEMBL document CHEMBL1201862, “PubChem BioAssay data set” (2004)
Out of some 57,000 sequences screened, about 4,000 (7%) were called active. Rule as the data show it: active = GI50 up to about 1.1 µM and inactive = higher. The list is a sample of the results. Results with a measured potency or affinity are listed apart.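 A five-concentration, 48-hour dose response in 96-well plates underlies each endpoint, interpolated linearly between surrounding concentrations. GI50: concentration for 50% inhibition of growth.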

Tested on: M14
Assay: NCI tumour cell line growth inhibition, 48 h

| Substance | GI50 [µM] |
| --- | --- |
| mu-(1,7-nanodiamine-N,N')bis-(cis-aminedichloroplatimum (II)), CHEMBL2146215 | 7.78 |
| cis-Bis[[(trimethylsilyl)methyl]amino]tetrachloroplatinum(IV), CHEMBL2146191 | 3.5 |
| [Bis(aminomethyl)dimethylsilane]dichloroplatinum (II), CHEMBL2146201 | 22.9 |
| [Bis(aminomethyl)diethylsilane]tetrachloroplatinum(IV), CHEMBL2146203 | 1.38 |
| [Bis(aminomethyl)tetramethylenesilane]dichloropaltinum(II), CHEMBL2146205 | 13.5 |
| [Bis(aminomethyl)ethylmethylsilane]tetrachloroplatinum(IV), CHEMBL2146192 | 2.68 |
| [Bis(aminomethyl)tetramethylenesilane]tetrachloropaltinum(IV), CHEMBL2146189 | 6.11 |
| CISPLATIN, CHEMBL11359 | 1.95 |
| [Bis(aminomethyl)dimethylsilane]tetrachloroplatinum(IV), CHEMBL2146190 | 7.45 |
| [Bis(aminomethyl)pentamethylenesilane]tetrachloropaltinum(IV), CHEMBL2146204 | 2.13 |
| [Bis(aminomethyl)pentamethylenesilane]dichloropaltinum(II), CHEMBL2146202 | 1.92 |
